# NALP3 yeast inh: NALP3 inhibition in yeast. Yeast reconstituted NLRP3/ASC/caspase-1, beta-gal luminescence, 24 h. inhibition, % at 10 µM. hit rate 0.39% among 330,000. AID 2825;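 active = inhibition of 50% or more; inactive = inhibition below 50%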
# PfHsp90 set2: inhibits growth of yeast expressing Plasmodium falciparum Hsp90; S. cerevisiae expressing PfHsp90, BacTiter-Glo ATP, 48 h; yeast lacking PDR1 and PDR3 efflux regulators; inhibition, % at 9.4 µM; hit rate 0.32% among 310,000;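 active = every replicate shows inhibition above about 80%, whatever the replicate mean, limit read from the data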
# tim23-1 inh: tim23-1 yeast growth inhibition. S. cerevisiae tim23-1 growth, BacTiter-Glo luminescence, 24 h. inhibition, % at 20 µM. hit rate 1.3% among 330,000. AID 463212;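 active = growth inhibition of the mutant yeast at or above 50%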;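 note: temperature-sensitive mutant grown at 25 °C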
# tim10-1 inh: tim10-1 yeast growth inhibition | S. cerevisiae tim10-1 ts strain growth, BacTiter-Glo, 24 h | inhibition, % at 20 µM | hit rate 2.2% among 330,000;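 active = inhibition of at least 40%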;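 note: mutant grown at 25 °C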
# TIM10 inh: TIM10 yeast growth inhibition; S. cerevisiae TIM10 strain growth, BacTiter-Glo luminescence, 24 h; inhibition, % at 10 µM; hit rate 1.4% among 330,000;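 active = inhibition of 40% or more at the single tested concentration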;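 note: wild-type TIM10 isogenic control strain grown at permissive 25 °C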
# SKKanGAS inh: blocks kanamycin growth of S. pyogenes SKKanGAS strain; inhibition, % at 7.5 µM; BacTiter-Glo, 6 h; hit rate 1.3% among 300,000;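 active = mean replicate score, as percent of positive control median, at least 50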;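 note: strain carries kanamycin resistance gene driven by streptokinase promoter and grows in 40 µg/ml kanamycin; loss of luminescence reflects streptokinase promoter inhibition or plain growth inhibition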
# tim10-1 confirm: confirmation of tim10-1 mutant yeast growth inhibitors | shares compounds with tim10-1 inh | S. cerevisiae tim10-1 ts strain growth, BacTiter-Glo, 24 h | inhibition, % at 20 µM | hit rate 56% among 7,400 | AID 463213;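 active = inhibition of yeast growth at or above a set limit in either of two repeat tests at 20 µM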;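 note: tim10-1 mutant grown at permissive 25 °C to find synthetic lethal compounds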
# tim10 confirm: TIM10 yeast growth inhibition, confirmed | hit rate 63% among 4,600 | S. cerevisiae tim10 strain growth, BacTiter-Glo luminescence, 24 h | inhibition, % at 10 µM | shares compounds with TIM10 inh;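 active = inhibition of yeast growth at or above a set limit in either of two replicates at 10 µM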; note: this counterscreen used the strain with wild-type TIM10
# Numbers stand for hits; – = inactive; · = no result given. This is a sample that favours compounds with a hit; in the whole collection about 4.6% have one here.
SMILES,NALP3 yeast inh,PfHsp90 set2,tim23-1 inh,tim10-1 inh,TIM10 inh,SKKanGAS inh,tim10-1 confirm,tim10 confirm
C/C(=N/NS(=O)(=O)c1ccccc1)c1ccc(Cl)cc1,–,–,–,–,–,–,–,·
Oc1ccc(/C=N/Nc2ccc(C(F)(F)F)cn2)cc1,–,–,–,44.4,48.1,–,–,–
O=C(CNc1ccc2ccccc2c1)N/N=C/c1ccc([N+](=O)[O-])o1,–,–,–,47,–,83,41,·
COc1ccc(CC(=O)O/N=C(\N)Cc2cccc3ccccc23)cc1,–,–,–,44.1,47.7,–,49.9,53.0
Cc1ccc(NC(=O)c2ccc(Br)o2)c([N+](=O)[O-])c1,·,–,·,·,·,·,·,·
COc1cc(C(=O)OCC(=O)c2cc(C)n(C)c2C)cc(OC)c1OC,–,·,–,41.7,44.6,–,–,–
C/C(=N\N=C1\NC(=O)C(CC(=O)Nc2ccc(C)c(Cl)c2)S1)C(C)(C)C (stereo not drawn),–,–,–,51.8,43.9,–,32.3,–
NC(=O)c1nc(-c2ccco2)nc2c1[nH]c(=O)n2-c1ccc(Cl)c(Cl)c1,–,–,–,–,–,–,·,·
COCn1c(=O)c2c(nc(SC3=NCCS3)n2Cc2ccccc2C)n(COC)c1=O,–,–,–,47.1,42.8,–,–,35.0
Cc1ccc(COc2ccccc2C(=S)N2CCCC2)cc1,–,–,–,40.3,41.6,–,–,–
Cc1ccc(OCC(=O)O/N=C(\N)Cc2ccc(Cl)cc2)cc1,–,–,–,58.9,78.3,–,44.1,–
C=Cn1ccnc1CC(O)c1ccc(OC)cc1 (stereo not drawn),–,–,–,–,–,–,·,·
O=C(Oc1cccc2cccnc12)c1ccco1,–,–,–,–,–,–,·,·
N/C(=N\OC(=O)Cc1cccc2ccccc12)c1ccccn1,–,–,–,60.4,43.3,–,49.0,38.3
Cc1nc(NC(=O)/C=C/c2ccccc2)n[nH]1,–,–,–,59.5,60.9,–,59.2,53.0
CN(CC(=O)NCc1cccs1)CC(=O)Nc1ccc(F)c(F)c1F,–,–,–,–,–,–,·,·
COc1cc(Br)cc(C=Nc2cccc(C(F)(F)F)c2)c1O,·,–,·,·,·,–,·,·
COc1ccc(NC2CCCN(C(=O)CCc3cn[nH]c3)C2)cc1 (stereo not drawn),–,–,–,–,–,–,·,·
Cc1[nH]nc2c1-c1nc3ccccc3nc1C(C)(C)C2,–,·,–,44.1,44.2,–,34.9,–
CCc1ccc2oc(-c3ccc(OC)cc3)cc(=Nc3cccc(C(=O)O)c3)c2c1,–,–,–,–,–,–,·,·
Cc1cc(C)cc(NC(=S)NC(=O)Cc2ccccc2)c1,–,–,–,44.2,40.3,–,30.2,40.5
Cn1cc(SCC(=O)O)c2ccccc21,–,·,–,–,–,–,·,·
S=C(NCc1ccco1)Nc1cc(Cl)c(Cl)cc1Cl,–,–,–,44.1,42.3,–,–,–
COc1cc2c(cc1OC)C(C)=NCC2,–,–,–,–,–,–,·,·
O=C(Cc1c(F)cccc1Cl)N/N=C/c1cccnc1,–,–,–,–,–,–,·,·
SMILES,NALP3 yeast inh,PfHsp90 set2,tim23-1 inh,tim10-1 inh,TIM10 inh,SKKanGAS inh,tim10-1 confirm,tim10 confirm
CSCCC(NC(=O)c1ccccc1Br)C(=O)N1CCCC(C(F)(F)F)C1 (stereo not drawn),–,–,–,–,–,–,·,·
Cc1cc(C)n(S(=O)(=O)/C=C/c2ccccc2)n1,–,–,–,49.8,44.1,–,41.5,42.0
COc1ccc2nc3oc(C(=O)N4CCN(c5cccc(Cl)c5)CC4)cc3cc2c1,–,–,–,60.5,63.3,–,–,–
O=c1[nH]c(N/N=C/c2ccccc2)nc2ccccc12,–,·,–,43.7,40.9,–,38.4,–
O=C(c1ccc(F)cc1)C(CN1CCOCC1)c1ccccc1 (stereo not drawn),–,–,–,52.9,57.5,–,36.5,64.2
S=c1[nH]nc(CSc2nc3ccccc3s2)n1C1CCCCC1,–,–,–,47.4,49.4,–,42.5,–

# Bioassay records deposited in PubChem by several laboratories.
